Reference: PubChem BioAssay (NCATS)
Results filed as inconclusive are left out. Calls of active or inactive are those of the source. Unless noted, the call rests on the fitted dose curve; in most records, active means well fitted curve in the direction sought with a large enough effect; inconclusive means small, poorly fitted or top-dose-only effect, or another doubt; inactive means no such curve, though single readings can be large; an effect the other way counts as inactive or inconclusive.

Tests used:
[1] = target: Ferritin light chain (Equus caballus) (UniProt P02791); assay: qHTS Validation Assay for Identification of Novel General Anesthetics (AID 2323); further: series mostly up to about 77 µM
In short: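 Apoferritin from horse spleen (10 uM) was mixed with 1-aminoanthracene at 50% saturation in PBS, then compounds were added. After 10 min at room temperature, fluorescence was read (ex 380 nm, em 535 nm) and normalized to free-probe and complex controls.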

[2] = target: ATP-dependent DNA helicase Q1 (Homo sapiens) (UniProt P46063); assay: qHTS Validation Assay for Inhibitors of RecQ-Like Dna Helicase 1 (RECQ1) (AID 2353)
In short: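 RECQ1T1 50 nM; forked duplex (20 bp + 30-nt ss tails) 200 nM, ATP 2 mM final; pH 8.0, 2 mM MgCl2, 2.5 ug/ml poly(dI-dC); 15 min compound preincubation; discontinuous kinetic read over 2 h at RT.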

[3] = target: RecQ-like DNA helicase BLM (Homo sapiens) (UniProt P54132); assay: qHTS Validation Assay for Inhibitors of Bloom's syndrome helicase (BLM) (AID 2364)
In short: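 BLM 50 nM in 25 mM Tris-HCl pH 8.0, 5 mM NaCl, 2 mM MgCl2, 1 mM DTT, 0.01% Tween-20, 2.5 ug/ml poly(dI-dC); 15 min cpd preinc, RT. Start: 200 nM forked DNA + 2 mM ATP (final). TAMRA read, 2 reads 2 h apart.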

[4] = Cytometric Cell-Based qHTS for Inhibitors of the mTORC1 Signaling Pathway in MEF (Tsc2-/-, p53-/-) Cells (AID 2660);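 further: Tsc2 and p53 null MEFs carrying empty vector with compound for 24 h; percent of cells above a phospho-rpS6 to PI ratio cutoff in each well; series mostly up to about 38 µM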
In short: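 Immunofluorescence qHTS of rpS6 Ser235/236 phosphorylation: MEFs (Tsc2-/-, p53-/-) treated 24 h, 37 C, in DMEM + 10% FBS. Alexa-488 signal normalized to PI count, referenced to rapamycin (7.5 nM) and DMSO; PI cell number recorded for viability.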

[5] = High Content Imaging Cell-Based qHTS for Inhibitors of the mTORC1 Signaling Pathway in MEF (Tsc2-/-, p53-/-) Cells (AID 2666);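 further: percent of cells scored positive for phospho-rpS6 Ser235/236 immunostaining by imaging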
In short: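 Inhibition of rpS6 phosphorylation is measured by immunofluorescence imaging in empty-vector Tsc2-/-, p53-/- mouse embryonic fibroblasts after 24 hrs compound exposure at 37 degree Celsius. Results are reported as % positive cells per well.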

[6] = High Content Imaging Cell-Based qHTS for Inhibitors of the mTORC1 Signaling Pathway in MEF Cells (AID 2667);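 further: Tsc2-/- p53-/- MEFs stably re-expressing wild-type Tsc2 exposed 24 h; series mostly up to about 38 µM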
In short: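 Fixed-cell imaging of phospho-S6 (Ser235/236, Alexa-488) after 24 hrs of compound treatment at 37 degree Celsius. Signal was normalized to Hoechst, and thresholds from the highest and lowest wells split cells into % active versus % non-active.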

[7] = Cytometry Cell-Based qHTS for Inhibitors of the mTORC1 Signaling Pathway in MEF cells (AID 2668);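 further: Tsc2-/- p53-/- mouse embryonic fibroblasts stably re-expressing wild-type Tsc2; percent cells positive for phospho-rpS6 Ser235/236 relative to propidium iodide stain; series mostly up to about 38 µM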
In short: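 Pathway inhibition in WT Tsc2-rescued Tsc2-/-, p53-/- MEFs is measured as the Alexa-488 phospho-rpS6 to propidium iodide intensity ratio after 24 hrs of compound at 37 degree Celsius. PI-stained cell number gives viability.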

[8] = Validation screen for small molecules that induce DNA re-replication in MCF 10A normal breast cells (AID 463097); further: nearly all actives have a fitted effect of over 60% in size
In short: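 DNA re-replication was detected as a rise in nuclei with elevated Hoechst fluorescence after a 48 hr compound exposure of MCF 10A cells at 37 C.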

[9] = target: Ubiquitin carboxyl-terminal hydrolase 2 (Homo sapiens) (UniProt O75604); assay: qHTS Validation Assay for Inhibitors of Ubiquitin-specific Protease USP2a Using CHOP2 as the Reporter (AID 463106)
In short: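 Inhibition is expressed relative to NEM as the full-inhibition control, with concentration-response curves classed by fit quality, magnitude and activity. Enzyme (USP2 core, 10nM) meets 25nM Ub-CHOP2 after compound preincubation; readings are taken at 60min.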

[10] = target: Tumor susceptibility gene 101 protein (Homo sapiens) (UniProt Q99816); assay: qHTS Validation Assay for Iinhibitors of HIV-1 Budding by Blocking the Interaction of PTAP/TSG101 (AID 485342; calls by dose curve)
In short: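 Fluorescence anisotropy measured PTAP-Tsg101 interaction. Final concentrations were 10 uM protein domain and 50 nM labeled peptide, equilibrated 20 min at room temperature.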

[11] = qHTS Validation Assay to Find Inhibitors of Chronic Active B-Cell Receptor Signaling (AID 485345; active means well fitted curve in the direction sought with a large enough effect in the main read-out, with a control signal flat, not every such curve was filed as active)
In short: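 TMD8 ABC-DLBCL cells with dox-inducible green luciferase–IκBα fusion and red native luciferase; compounds 46 uM–3 nM, 4 h at 37C with doxycycline in 0.5% FBS IMDM. Green/red ratio normalized to basal and 10 uM MG-132.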

[12] = target: Beta-2 adrenergic receptor (Homo sapiens) (UniProt P07550); assay: qHTS validation assay of beta-arrestin-biased ligands of beta2-adrenergic receptor (AID 485366)
In short: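 Agonism was measured as beta-arrestin recruitment to recombinant beta2-AR, releasing tTA to drive luciferase. Cells were exposed for 18 hr at 37 degrees C to a series up to 46 microM. %Activity from corrected luminescence gave concentration-response curves.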

[13] = target: ATP-dependent 6-phosphofructokinase (Trypanosoma brucei brucei) (UniProt O15648); assay: qHTS Validation Assay to Find Inhibitors of T. brucei phosphofructokinase (AID 485368); settings: outcome: dose series up to 57.5 µM
In short: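 ADP-Glo luminescence, two-step: residual ATP depleted, then ADP converted to ATP for luciferase. Enzyme 1.25 nM, F6P 0.5 mM, ATP 0.1 mM, pH 8.0 TEA buffer, 45 min RT. Curves fitted and classed by quality and efficacy.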

[14] = Quantitative high throughput screen for delayed death inhibitors of the malarial parasite plastid, 96 hour incubation (AID 488745);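 further: luciferase-expressing P. falciparum in erythrocytes at 2% hematocrit and 0.1% parasitemia; series mostly up to about 29 µM; nearly all actives have a fitted effect of over 70% in size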
In short: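 Luciferase-expressing P. falciparum, infected RBCs 2% Hct/0.1% parasitemia (final); 96 h cpd exposure, 37 C, 5% CO2; RPMI 1640 + 0.5% Albumax, bicarbonate, gentamycin. Readout: luminescence loss = growth inhibition.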

[15] = target: Thioredoxin reductase 1, cytoplasmic (Rattus norvegicus) (UniProt O89049); assay: qHTS Assay for Substrates of Mammalian Selenoprotein Thioredoxin Reductase 1 (TrxR1) (AID 488772);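 further: series mostly up to about 57 µM; a drop in NADPH fluorescence below the no-compound background marks a TrxR1 substrate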
In short: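 In this dual-purpose format, potential substrates are identified from the first fluorescence read after selenite addition, not from the 8-minute delta. Rat enzyme is preincubated with NADPH and then with compound at ~22 deg C.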

[16] = target: Thioredoxin reductase 1, cytoplasmic (Rattus norvegicus) (UniProt O89049); assay: qHTS Assay for Inhibitors of Mammalian Selenoprotein Thioredoxin Reductase 1 (TrxR1) (AID 488773); settings: Potency: inhibition;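 further: drop in NADPH fluorescence over an 8 min run after selenite addition; series mostly up to about 57 µM; nearly all actives have a fitted effect of over 40% in size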
In short: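 Inhibition is scored from the loss of NADPH fluorescence between first and last reads of an 8-min kinetic run. Selenite (400 uM) was the substrate, added after 15 min compound preincubation at room temperature.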

[17] = target: Flap endonuclease 1 (Homo sapiens) (UniProt P39748); assay: qHTS Validation Assay for the Inhibitors of Human Flap endonuclease 1 (FEN1) (AID 488816)
In short: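 Steps: add FEN1 (10 nM reagent) or buffer only; pin compounds; hold 15 min at room temperature; start with substrate, 50 nM final; read at 0 and 15 min; correct, normalize and fit a four-parameter Hill curve.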

[18] = target: M-phase phosphoprotein 8 (Homo sapiens) (UniProt Q99549); assay: qHTS Validation Assay for Inhibitors for MPP8 Chromodomain Interactions with Methylated Histone Tails (AID 488949);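 further: AlphaScreen signal from MPP8 chromodomain bound to biotinylated H3K9me3 peptide; top concentration of the series differs between compounds; nearly all actives have a fitted effect of over 55% in size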
In short: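 Disruption of the preformed MPP8–trimethyl-H3K9 peptide complex (both 50 nM, 30 min, RT) is measured after 30 min compound exposure, using AlphaScreen proximity beads; aurintricarboxylic acid titration serves as plate control.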

[19] = target: DNA polymerase III PolC-type (Bacillus subtilis (strain 168)) (UniProt P13267); assay: qHTS Validation Assay for the Inhibitors of DNA Replication in Gram-Positive Bacteria (AID 485295);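 further: reconstituted holoenzyme with PolC plus beta clamp SSB and primase; PicoGreen fluorescence of double-stranded DNA made on primed circular M13 template; series mostly up to about 57 µM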
In short: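 Primed replication of single-stranded M13Gori by a four-protein B. subtilis holoenzyme is measured at room temperature. Double-stranded product is quantified by PicoGreen fluorescence after an EDTA stop; inhibition is scaled between DMSO and EDTA controls.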

[20] = Quantitative high throughput screen for delayed death inhibitors of the malarial parasite plastid, 48 hour incubation (AID 488752); further: nearly all actives have a fitted effect of over 65% in size
In short: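 Luciferase-expressing P. falciparum in RBCs, 2% Hct, 0.1% parasitemia final; RPMI 1640 + 0.5% Albumax; 48 h, 37 C, 5% CO2; luminescence readout, signal drop = growth inhibition.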

Measured: Potency

Chain of Beta-2 adrenergic receptor (Homo sapiens) (P07550 whole entry, looked up): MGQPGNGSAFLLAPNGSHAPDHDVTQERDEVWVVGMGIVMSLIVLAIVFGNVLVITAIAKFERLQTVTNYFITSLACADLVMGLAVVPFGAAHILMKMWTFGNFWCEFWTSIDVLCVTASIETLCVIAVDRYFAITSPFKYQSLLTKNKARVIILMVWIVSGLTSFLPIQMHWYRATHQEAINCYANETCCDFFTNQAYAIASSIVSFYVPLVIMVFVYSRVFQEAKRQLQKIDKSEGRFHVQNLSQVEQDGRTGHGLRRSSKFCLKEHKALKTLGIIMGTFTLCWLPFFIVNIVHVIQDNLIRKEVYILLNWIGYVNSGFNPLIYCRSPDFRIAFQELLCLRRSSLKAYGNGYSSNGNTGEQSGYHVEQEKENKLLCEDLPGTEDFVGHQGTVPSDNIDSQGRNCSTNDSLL
Chain of M-phase phosphoprotein 8 (Homo sapiens) (Q99549 whole entry, looked up): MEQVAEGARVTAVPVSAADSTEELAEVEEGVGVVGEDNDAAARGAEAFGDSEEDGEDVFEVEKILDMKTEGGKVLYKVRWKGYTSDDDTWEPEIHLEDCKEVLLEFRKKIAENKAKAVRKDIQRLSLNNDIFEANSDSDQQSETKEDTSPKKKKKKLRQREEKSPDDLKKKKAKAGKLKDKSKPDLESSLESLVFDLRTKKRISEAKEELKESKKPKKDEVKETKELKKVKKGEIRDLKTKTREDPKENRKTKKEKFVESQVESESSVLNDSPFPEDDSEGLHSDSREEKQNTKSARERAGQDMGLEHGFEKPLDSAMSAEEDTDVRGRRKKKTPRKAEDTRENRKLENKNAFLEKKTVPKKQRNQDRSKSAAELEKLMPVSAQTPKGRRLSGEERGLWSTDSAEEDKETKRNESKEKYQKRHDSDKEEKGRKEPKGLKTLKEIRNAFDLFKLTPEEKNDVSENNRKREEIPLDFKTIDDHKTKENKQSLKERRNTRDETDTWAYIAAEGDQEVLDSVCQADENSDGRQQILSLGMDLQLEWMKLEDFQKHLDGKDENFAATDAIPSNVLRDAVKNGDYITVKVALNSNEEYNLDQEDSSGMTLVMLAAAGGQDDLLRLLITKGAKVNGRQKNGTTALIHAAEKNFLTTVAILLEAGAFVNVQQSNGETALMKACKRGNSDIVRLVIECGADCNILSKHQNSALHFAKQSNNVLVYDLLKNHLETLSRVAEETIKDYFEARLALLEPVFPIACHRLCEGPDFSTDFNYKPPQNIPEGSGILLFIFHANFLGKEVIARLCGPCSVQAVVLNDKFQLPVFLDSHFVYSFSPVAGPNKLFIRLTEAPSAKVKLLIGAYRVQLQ
Chain of Thioredoxin reductase 1, cytoplasmic (Rattus norvegicus) (O89049 whole entry, looked up): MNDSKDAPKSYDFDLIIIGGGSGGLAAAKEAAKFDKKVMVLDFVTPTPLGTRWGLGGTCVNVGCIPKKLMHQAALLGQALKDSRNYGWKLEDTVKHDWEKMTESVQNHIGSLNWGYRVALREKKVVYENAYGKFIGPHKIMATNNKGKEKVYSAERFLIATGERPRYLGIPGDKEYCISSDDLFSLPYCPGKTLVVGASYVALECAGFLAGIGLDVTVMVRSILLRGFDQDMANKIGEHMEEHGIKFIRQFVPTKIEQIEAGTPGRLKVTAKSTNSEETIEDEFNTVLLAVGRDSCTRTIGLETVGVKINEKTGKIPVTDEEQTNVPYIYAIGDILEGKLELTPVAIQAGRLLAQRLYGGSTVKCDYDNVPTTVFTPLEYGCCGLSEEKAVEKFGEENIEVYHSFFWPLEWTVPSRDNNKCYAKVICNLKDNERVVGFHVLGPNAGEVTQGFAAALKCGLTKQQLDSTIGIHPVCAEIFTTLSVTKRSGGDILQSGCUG
Chain of DNA polymerase III PolC-type (Bacillus subtilis (strain 168)) (P13267 whole entry, looked up): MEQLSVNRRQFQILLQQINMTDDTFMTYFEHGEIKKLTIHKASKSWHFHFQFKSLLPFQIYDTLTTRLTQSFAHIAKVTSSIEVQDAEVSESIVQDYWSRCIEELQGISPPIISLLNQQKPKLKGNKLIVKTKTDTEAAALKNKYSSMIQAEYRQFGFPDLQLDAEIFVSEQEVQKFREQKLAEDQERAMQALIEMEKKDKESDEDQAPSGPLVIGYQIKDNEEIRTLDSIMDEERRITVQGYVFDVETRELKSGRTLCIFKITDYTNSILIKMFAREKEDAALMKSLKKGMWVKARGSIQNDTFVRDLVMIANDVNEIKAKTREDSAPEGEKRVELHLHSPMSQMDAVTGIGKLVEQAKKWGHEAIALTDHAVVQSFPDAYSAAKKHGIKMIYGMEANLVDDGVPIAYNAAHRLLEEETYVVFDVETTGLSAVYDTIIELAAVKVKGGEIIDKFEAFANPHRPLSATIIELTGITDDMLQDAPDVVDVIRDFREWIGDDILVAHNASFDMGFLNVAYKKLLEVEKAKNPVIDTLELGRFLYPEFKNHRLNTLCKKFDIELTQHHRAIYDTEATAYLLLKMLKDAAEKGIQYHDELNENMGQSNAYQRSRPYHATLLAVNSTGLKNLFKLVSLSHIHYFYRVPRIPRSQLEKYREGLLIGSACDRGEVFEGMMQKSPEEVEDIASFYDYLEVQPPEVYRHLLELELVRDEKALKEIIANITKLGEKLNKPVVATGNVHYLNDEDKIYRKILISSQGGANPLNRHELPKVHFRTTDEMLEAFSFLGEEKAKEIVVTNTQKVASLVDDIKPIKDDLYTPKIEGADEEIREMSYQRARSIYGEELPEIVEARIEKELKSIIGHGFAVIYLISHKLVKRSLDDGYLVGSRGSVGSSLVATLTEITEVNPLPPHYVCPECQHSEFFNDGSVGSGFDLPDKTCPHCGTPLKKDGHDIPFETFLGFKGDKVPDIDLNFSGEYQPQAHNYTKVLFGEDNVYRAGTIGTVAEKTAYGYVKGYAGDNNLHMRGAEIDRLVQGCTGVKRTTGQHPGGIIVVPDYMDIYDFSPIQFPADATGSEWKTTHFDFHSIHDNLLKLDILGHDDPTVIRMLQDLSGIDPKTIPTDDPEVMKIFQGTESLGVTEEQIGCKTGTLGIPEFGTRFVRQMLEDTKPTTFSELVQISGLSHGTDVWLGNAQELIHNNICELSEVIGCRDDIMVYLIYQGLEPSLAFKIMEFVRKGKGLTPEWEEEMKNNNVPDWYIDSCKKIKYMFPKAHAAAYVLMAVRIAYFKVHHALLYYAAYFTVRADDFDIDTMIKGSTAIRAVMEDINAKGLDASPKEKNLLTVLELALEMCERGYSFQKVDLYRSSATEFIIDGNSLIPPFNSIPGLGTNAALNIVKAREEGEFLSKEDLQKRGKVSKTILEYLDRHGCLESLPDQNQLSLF
Chain of Ubiquitin carboxyl-terminal hydrolase 2 (Homo sapiens) (O75604 whole entry, looked up): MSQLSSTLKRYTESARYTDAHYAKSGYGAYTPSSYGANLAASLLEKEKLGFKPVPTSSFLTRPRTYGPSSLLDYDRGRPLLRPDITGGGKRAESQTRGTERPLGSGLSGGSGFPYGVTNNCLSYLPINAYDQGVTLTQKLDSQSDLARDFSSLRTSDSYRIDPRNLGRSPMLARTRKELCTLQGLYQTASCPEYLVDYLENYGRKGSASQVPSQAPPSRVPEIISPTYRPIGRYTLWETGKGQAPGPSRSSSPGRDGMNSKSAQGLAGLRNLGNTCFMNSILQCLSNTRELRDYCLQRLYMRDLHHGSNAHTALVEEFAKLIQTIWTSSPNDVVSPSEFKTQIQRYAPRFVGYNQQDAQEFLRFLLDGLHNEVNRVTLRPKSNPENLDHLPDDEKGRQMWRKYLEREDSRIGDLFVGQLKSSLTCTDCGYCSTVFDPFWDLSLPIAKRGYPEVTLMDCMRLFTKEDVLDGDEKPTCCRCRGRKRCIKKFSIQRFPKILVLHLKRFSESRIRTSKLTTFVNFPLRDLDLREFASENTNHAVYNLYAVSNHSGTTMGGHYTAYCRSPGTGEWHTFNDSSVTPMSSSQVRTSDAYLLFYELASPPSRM
Chain of Flap endonuclease 1 (Homo sapiens) (P39748 whole entry, looked up): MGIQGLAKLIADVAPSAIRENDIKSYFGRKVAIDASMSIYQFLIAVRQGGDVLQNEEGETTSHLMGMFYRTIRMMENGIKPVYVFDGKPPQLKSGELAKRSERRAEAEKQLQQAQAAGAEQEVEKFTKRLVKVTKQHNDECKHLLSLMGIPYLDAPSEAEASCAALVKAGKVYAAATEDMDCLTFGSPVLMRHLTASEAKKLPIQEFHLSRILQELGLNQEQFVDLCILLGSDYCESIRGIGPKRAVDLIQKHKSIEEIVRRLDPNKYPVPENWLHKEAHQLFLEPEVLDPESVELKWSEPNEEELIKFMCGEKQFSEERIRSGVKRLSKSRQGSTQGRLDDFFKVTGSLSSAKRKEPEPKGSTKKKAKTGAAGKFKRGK
Chain of ATP-dependent 6-phosphofructokinase (Trypanosoma brucei brucei) (O15648 whole entry, looked up): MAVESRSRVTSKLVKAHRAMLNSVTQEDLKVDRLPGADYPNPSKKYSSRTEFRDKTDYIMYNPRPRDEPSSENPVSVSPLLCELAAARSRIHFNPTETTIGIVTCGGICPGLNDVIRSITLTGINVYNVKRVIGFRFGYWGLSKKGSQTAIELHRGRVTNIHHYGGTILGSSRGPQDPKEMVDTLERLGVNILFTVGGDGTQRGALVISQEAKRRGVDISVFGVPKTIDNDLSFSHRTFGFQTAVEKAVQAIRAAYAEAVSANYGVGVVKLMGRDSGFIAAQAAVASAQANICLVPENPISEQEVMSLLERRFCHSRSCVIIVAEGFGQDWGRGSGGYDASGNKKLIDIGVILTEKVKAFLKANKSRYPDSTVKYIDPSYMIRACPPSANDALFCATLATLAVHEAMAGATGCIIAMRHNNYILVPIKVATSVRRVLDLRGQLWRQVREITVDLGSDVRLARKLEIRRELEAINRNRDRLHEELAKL
Chain of Ferritin light chain (Equus caballus) (P02791 2-175 limits assumed): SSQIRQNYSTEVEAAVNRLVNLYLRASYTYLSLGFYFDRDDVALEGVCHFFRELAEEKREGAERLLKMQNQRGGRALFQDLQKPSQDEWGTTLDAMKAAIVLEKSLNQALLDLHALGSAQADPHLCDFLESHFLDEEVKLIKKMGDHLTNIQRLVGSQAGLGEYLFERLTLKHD

CCN1CCC[C@H]1CNC(=O)c1c(O)c(Cl)cc(Cl)c1OC
inactive: [1] | [2] | [3] | [4] | [5] | [6] | [7] | [8] | [9] | [10] | [11] | [12] | [13] | [14] | [15] | [16] | [17] | [18]

C[C@H](CS)C(=O)N1CCC[C@H]1C(=O)O
inactive: [1] | [2] | [3] | [4] | [5] | [6] | [7] | [8] | [19] | [10] | [11] | [12] | [13] | [14] | [18]

NC(=O)c1ncn([C@@H]2O[C@H](CO)[C@@H](O)[C@H]2O)c1O
inactive: [1] | [2] | [4] | [5] | [6] | [7] | [8] | [9] | [19] | [10] | [11] | [12] | [14] | [20] | [15] | [16] | [17]

CCCCCN(CCCCC)C(=O)C(CCC(=O)O)NC(=O)c1ccc(Cl)c(Cl)c1 (stereo not given)
inactive: [1] | [2] | [4] | [5] | [6] | [7] | [8] | [9] | [19] | [10] | [11] | [12] | [14] | [20] | [15] | [16] | [17] | [18]

CN(C)C(=O)Oc1cccc([N+](C)(C)C)c1
inactive: [1] | [2] | [3] | [4] | [5] | [6] | [7] | [8] | [9] | [19] | [10] | [11] | [12] | [13] | [15] | [16] | [17]

CN=C(NC#N)NCCSCc1nc[nH]c1C
inactive: [1] | [2] | [3] | [4] | [5] | [6] | [7] | [8] | [9] | [10] | [11] | [12] | [14] | [16] | [17]

Cc1nc2ccccn2c(=O)c1CCN1CCC(C(=O)c2ccc(F)cc2)CC1
inactive: [1] | [2] | [3] | [4] | [5] | [6] | [7] | [8] | [9] | [19] | [10] | [11] | [14] | [15] | [16] | [17] | [18]

CCn1ccnc1CC1COc2ccccc2O1 (stereo not given)
inactive: [1] | [2] | [3] | [4] | [5] | [6] | [7] | [8] | [9] | [10] | [11] | [12] | [14] | [20] | [15] | [16] | [17] | [18]
